The results in this text go back to PubChem BioAssay.

Broadly, the inhibition is the change of the read-out against control, counted positive when it falls. For orientation: viability means a read-out of living cells in per cent, often relative to untreated cells.

Calls of active or inactive are those of the source.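 Rule for the calls, unless noted: active = viability loss from added drug above about 55%, and viability with drug at most 40%, in both replicates (limit read from the data, passing the limit was not always enough); inconclusive = both conditions met in only one replicate; inactive = neither replicate meets both conditions.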 Peptide text beside a SMILES is read from it.

Assay [1] deals with Pantothenate synthetase (Mycobacterium tuberculosis (strain ATCC 25618 / H37Rv)) (UniProt P9WIL5). In words: Coupled enzyme confirmation of inhibitors against recombinant Mtb PanC (AID 375; call rule not given here;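 note: 0% = full reaction with vehicle and 100% = no enzyme background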). As to conditions: coupled enzyme assay; at 10 µM, stronger effect = higher value.
A short description of assay [2]: HUVEC growth inhibition – cell-based, human, primary screen (AID 575;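 active = viability at or below 30% in both replicate assays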;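 note: 100% = median of untreated cell wells with 0.1% DMSO on each plate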). As to conditions: HUVEC proliferation, CellTiter-Glo luminescence, 72 h; at 10 µM; stronger effect = lower value. In general terms: In ATP-based viability assays light output follows the ATP content of the culture.
The nature of assay [3]: H69AR cell proliferation blockers – human, duplicate replicates, primary screen (AID 580;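 active = viability at or under a set limit in both replicates, limit being median viability minus 3 SD, cut at about 48% in these data, passing the limit was not always enough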;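 note: 100% = mean luminescence of untreated wells and 0% = no signal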). As to conditions: H69AR lung tumor cells viability, ATP luminescence, 72 h; at 10 µM; stronger effect = lower value.
Assay [4] in a line: MRP1 drug-resistance reversers in H69AR cells – cell-based, doxorubicin co-treatment, pilot screen (AID 601). As to conditions: CellTiter-Glo, 72 h, at 10 µM; for differential viability (reversal): stronger effect = higher value.
Assay [5] is described as follows: yeast transport mutant growth inhibition pilot in 384-well plates, post-Golgi transport modulator project (AID 636; in the data active = inhibition above about 31%). As to conditions: absorbance 615 nm, about 18 h, stronger effect = higher value.
Assay [6] can be described thus: growth suppression of yeast trafficking mutant, preliminary HTS, modulators of trafficking downstream of Golgi apparatus project, 1536-format plate, OD 615 nm (AID 637; in the data active = inhibition above about 30%). As to conditions: yeast transport mutant growth, absorbance 615 nm, 18 h; stronger effect = higher value.
The nature of assay [7]: reduced viability of SK-BR-3 breast cancer cells – cell-based, 24 h, human, pilot screen (AID 572;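 active = viability at or below 10% of carrier control in both of two separate runs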;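 note: compound exposure lasted between 18 and 24 h rather than exactly 24 h; 100% = carrier-treated control wells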). As to conditions: SK-BR-3 viability, CellTiter-Glo luminescence, at 10 µM, stronger effect = lower value.
[8] abbreviates: H69AR cells + 2 uM doxorubicin, measured here: viability with 2 uM doxorubicin, stronger effect = lower value.
Setting [9] is: H69AR cells, compound alone cytotoxicity.

Sequence of Pantothenate synthetase (Mycobacterium tuberculosis (strain ATCC 25618 / H37Rv)) (P9WIL5 whole entry, looked up): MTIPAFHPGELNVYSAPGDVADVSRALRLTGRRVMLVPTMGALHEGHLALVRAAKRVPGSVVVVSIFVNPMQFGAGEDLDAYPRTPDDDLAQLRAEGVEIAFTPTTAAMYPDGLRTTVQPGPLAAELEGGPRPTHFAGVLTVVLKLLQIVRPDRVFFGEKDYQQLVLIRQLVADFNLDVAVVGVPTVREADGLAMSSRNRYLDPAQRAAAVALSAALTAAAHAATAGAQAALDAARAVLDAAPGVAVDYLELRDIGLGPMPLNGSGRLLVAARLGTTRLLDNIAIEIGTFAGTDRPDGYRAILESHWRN

For `CCC(C(=O)N1CCC2(CC1)OCCO2)c1ccccc1` (stereo not drawn), the results for the inhibition in assay [1], in assay [5] and in assay [6] were 0% (inactive), -6.4% (inactive) and 1.43% (inactive), respectively. Also, the viability was 102% (inactive) in assay [2], 93% (inactive) in assay [3], 79.8% in assay [4] (setting [8]) and 93% in assay [4] (setting [9]). Besides, in assay [4] (H69AR cells + 2 uM doxorubicin), the differential viability (reversal) is 13.2% (inactive).
In the case of `O=C(CN1C2CCC1CC(O)(c1cccnc1)C2)Nc1ccc2c(c1)OCO2` (stereo not drawn), the results for the inhibition in assay [1], in assay [5] and in assay [6] were 11% (inactive), -6.53% (inactive) and 3.44% (inactive), respectively. For the same compound, the viability was 72% (inactive) in assay [7]; 90.2% (inactive) in assay [2]; 91.3% (inactive) in assay [3]; 88.8% in assay [4] (setting [8]); 91.3% in assay [4] (setting [9]). Further, the differential viability (reversal) in assay [4] (H69AR cells + 2 uM doxorubicin) was 2.46% (inactive).
Consider `COc1ccc(CCn2c(O)c(C=NCCCN(C)C)c(=O)[nH]c2=O)cc1OC`, for which the values for the inhibition in assay [1], in assay [5] and in assay [6] were 0% (inactive), -4% (inactive) and -1.59% (inactive), respectively. Moreover, the viability in assay [2] is 103% (inactive); in assay [3] it was 98.1% (inactive); in assay [4] (setting [8]), 94.5%; in assay [4] (setting [9]), 98.1%. Moreover, the differential viability (reversal) in assay [4] (H69AR cells + 2 uM doxorubicin) was 3.64% (inactive).
For `O=c1[nH]c2ccccc2n1C1CCN(CCCC(c2ccc(F)cc2)c2ccc(F)cc2)CC1`, the inhibition in assay [1] is 5% (inactive). The viability in assay [2] is 2.55% (active); in assay [4] (setting [8]) it was 1.62%; in assay [4] (setting [9]) it was 1.16%. For the same compound, the differential viability (reversal) in assay [4] (H69AR cells + 2 uM doxorubicin) was -0.46% (inactive).
In the case of `C[C@]12CCC(=O)C=C1CC[C@@H]1[C@@H]2CC[C@]2(C)C(=O)CC[C@@H]12`, the figures for the inhibition in assay [1], in assay [5] and in assay [6] were 0% (inactive), -3.38% (inactive) and -0.83% (inactive), respectively. In addition, the viability in assay [7] was 79% (inactive); in assay [2], 76.8% (inactive); in assay [3], 85.3% (inactive); in assay [4] (setting [8]) it was 86.8%; in assay [4] (setting [9]), 85.3%. In addition, in assay [4] (H69AR cells + 2 uM doxorubicin), the differential viability (reversal) is -1.5% (inactive).
Take `Cc1c2ccncc2c(C)c2c1[nH]c1ccccc12`: the inhibition is 0% (inactive) in assay [1], 1.56% (inactive) in assay [5] and 3.33% (inactive) in assay [6]. Also, the viability in assay [2] is 1.5% (active); in assay [4] (setting [8]), 0.98%; in assay [4] (setting [9]), 1.16%. The differential viability (reversal) in assay [4] (H69AR cells + 2 uM doxorubicin) is 0.18% (inactive).
`CN(C)CCc1nc2ccccc2c(=O)n1-c1ccccc1`: the inhibition in assay [1] was 0% (inactive); in assay [5], -2.08% (inactive); in assay [6], -4.43% (inactive). The viability is 107% (inactive) in assay [7]; 92.1% (inactive) in assay [2]; 90.6% (inactive) in assay [3]; 91.6% in assay [4] (setting [8]); 90.6% in assay [4] (setting [9]). Moreover, the differential viability (reversal) in assay [4] (H69AR cells + 2 uM doxorubicin) is -1.03% (inactive).
As for `CC(C)C[C@H](NC(=O)[C@@H]1CCCN1C(=O)[C@@H](N)Cc1ccc(O)cc1)C(=O)NCC(N)=O` (H-YPLG-NH2), the inhibition was 0% (inactive) in assay [1], -2.73% (inactive) in assay [5] and 0.33% (inactive) in assay [6]. The viability in assay [7] is 105% (inactive); in assay [2] it was 96.2% (inactive); in assay [3], 97.6% (inactive); in assay [4] (setting [8]), 96.8%; in assay [4] (setting [9]), 97.6%. Moreover, in assay [4] (H69AR cells + 2 uM doxorubicin), the differential viability (reversal) was 0.84% (inactive).
On to `c1ccc(Cn2ccnc2)cc1`, for which the inhibition in assay [1] is 0% (inactive); in assay [5], 0.78% (inactive); in assay [6], 22% (inactive). The viability in assay [7] is 127% (inactive); in assay [2], 84.4% (inactive); in assay [3] it was 93.5% (inactive); in assay [4] (setting [8]), 93.7%; in assay [4] (setting [9]), 93.5%. The differential viability (reversal) in assay [4] (H69AR cells + 2 uM doxorubicin) is -0.24% (inactive).
For the compound `O=C(O)Cn1cc(C(=O)c2ccccc2)c2ccccc21`, the inhibition in assay [1] is 0% (inactive); in assay [5], -7.07% (inactive); in assay [6] it was -0.36% (inactive). Further, the viability in assay [7] is 89% (inactive); in assay [2], 104% (inactive); in assay [3], 94.7% (inactive); in assay [4] (setting [8]), 96%; in assay [4] (setting [9]), 94.7%. In addition, in assay [4] (H69AR cells + 2 uM doxorubicin), the differential viability (reversal) is -1.34% (inactive).
As to `C[C@H]1CCC/C=C/C2C[C@H](O)CC2[C@H](O)/C=C/C(=O)O1` (stereo partly drawn), the inhibition in assay [1] was 0% (inactive); in assay [5], -2.08% (inactive); in assay [6] it was 0% (inactive). The viability was 120% (inactive) in assay [7], 7.17% (active) in assay [2], 1.34% in assay [4] (setting [8]) and 1.93% in assay [4] (setting [9]). The differential viability (reversal) in assay [4] (H69AR cells + 2 uM doxorubicin) was 0.59% (inactive).
As to `CCOC(=O)C1=C(N)OC(C)=C(C(=O)OCCOC)C12C(=O)Nc1ccccc12` (stereo not drawn), the inhibition in assay [1] is 5% (inactive); in assay [5], -4.52% (inactive); in assay [6], 1.64% (inactive). Further, the viability in assay [7] is 85% (inactive); in assay [2], 92% (inactive); in assay [3], 98.2% (inactive); in assay [4] (setting [8]) it was 107%; in assay [4] (setting [9]), 98.2%. For the same compound, in assay [4] (H69AR cells + 2 uM doxorubicin), the differential viability (reversal) is -9.01% (inactive).
`CCC(C)NC(=O)c1c(N)n(CC2CCCO2)c2nc3ccccc3nc12` (stereo not drawn): the inhibition in assay [1] was 0% (inactive); in assay [5], -0.4% (inactive); in assay [6] it was 4.92% (inactive). For the same compound, the viability in assay [7] is 93% (inactive); in assay [2], 53.4% (inactive); in assay [4] (setting [8]) it was 61.5%; in assay [4] (setting [9]), 53.4%. Besides, in assay [4] (H69AR cells + 2 uM doxorubicin), the differential viability (reversal) was -8.02% (inactive).
For `CCCCN1C(=O)NC(=O)C2(Cc3c(nc4c(C)cccn4c3=O)N3CCc4ccccc4C32)C1=O` (stereo not drawn), the inhibition was 3% (inactive) in assay [1], 3.56% (inactive) in assay [5] and 10.5% (inactive) in assay [6]. Also, the viability in assay [7] is 111% (inactive); in assay [4] (setting [8]), 75.6%; in assay [4] (setting [9]), 55.8%. The differential viability (reversal) in assay [4] (H69AR cells + 2 uM doxorubicin) was -19.7% (inactive).
Consider `O=c1[nH]c(=O)n(Cc2ccc(F)cc2)c(O)c1C=NCCCN1CCOCC1`, for which the inhibition was 0% (inactive) in assay [1], -1.6% (inactive) in assay [5] and -2.22% (inactive) in assay [6]. The viability in assay [2] is 96% (inactive); in assay [3], 95.5% (inactive); in assay [4] (setting [8]), 91.9%; in assay [4] (setting [9]) it was 95.5%. In assay [4] (H69AR cells + 2 uM doxorubicin), the differential viability (reversal) is 3.54% (inactive).
Turning to `O=C(C1CCCN(c2nnc(-n3cccc3)s2)C1)N1CCC2(CC1)OCCO2` (stereo not drawn), the inhibition in assay [1] was 0% (inactive); in assay [5] it was -7.33% (inactive); in assay [6], -5.09% (inactive). Also, the viability is 83% (inactive) in assay [7]; 109% (inactive) in assay [2]; 94.3% (inactive) in assay [3]; 81.6% in assay [4] (setting [8]); 94.3% in assay [4] (setting [9]). In addition, the differential viability (reversal) in assay [4] (H69AR cells + 2 uM doxorubicin) is 12.8% (inactive).
In the case of `Cc1cccc(C2=NCC(=O)N(CC(=O)NCc3ccco3)c3sc4c(c32)CCCC4)c1`, the inhibition in assay [1] was 8% (inactive); in assay [5] it was -6.49% (inactive); in assay [6], 4.6% (inactive). For the same compound, the results for the viability in assay [7], in assay [4] (setting [8]) and in assay [4] (setting [9]) were 102% (inactive), 84.4% and 55.9%, respectively. The differential viability (reversal) in assay [4] (H69AR cells + 2 uM doxorubicin) was -28.5% (inactive).
